Experimental data as given in PubChem BioAssay (EPA / NIEHS).
The source made the active and inactive calls. How the source made its calls: active means hit-call score of the fitted dose curve at least 0.9, where 1 is the maximum; inactive means score below 0.9.

Assays:
[1] = ATG_CRE_CIS: Attagene CIS-FACTORIAL HepG2 Assay for human cAMP Responsive Element (CRE) binding protein 3 (AID 2282926); conditions: HepG2 CRE cis-reporter, Attagene multiplexed mRNA; actives raise or lower the signal
In short: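 Readout: fluorescently labelled reporter transcripts resolved by capillary electrophoresis after RT-PCR, taken 24 h post-dosing in transfected HepG2. Endogenous transcription factor activity drives each cis-element reporter; gain or loss of signal fitted relative to DMSO control.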

[2] = biological target: CCAAT/enhancer-binding protein beta (Homo sapiens) (UniProt P17676); assay: ATG_C_EBP_CIS: Attagene CIS-FACTORIAL HepG2 Assay for human CCAAT/Enhancer Binding Protein (C/EBP) beta (AID 2282927); conditions: HepG2 Attagene cis-factorial transcription factor reporter; actives raise or lower the signal
In short: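 HepG2 transiently transfected with multiplexed reporter units under cis-regulatory promoters reporting endogenous C/EBPb activity. After 24 h exposure, reporter mRNA assayed by RT-PCR, fluorescent labelling, HpaI digestion and capillary electrophoresis; bidirectional fitting versus DMSO.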

[3] = ATG_CMV_CIS: Attagene CIS-FACTORIAL HepG2 Assay for human CMV (Internal Marker) (AID 2282928); conditions: HepG2 CMV promoter reporter, transcription factor profiling; actives raise or lower the signal;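 further: endpoint acts as a background internal control marker rather than a target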
In short: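 Readout: fluorescent reporter cDNA fragments separated by capillary electrophoresis after RT-PCR and HpaI cut. Cells: HepG2 carrying transfected cis-promoter reporter constructs, dosed 24 h. Endpoint serves as background internal-marker control, fit bidirectionally versus DMSO.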

[4] = ATG_DR4_LXR_CIS: Attagene CIS-FACTORIAL HepG2 Assay for human Liver X Receptor (LXR), DR4 submotif (AID 2282929); conditions: HepG2 Attagene DR4 cis-reporter, mRNA transcription; actives raise or lower the signal
In short: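 Readout: reporter transcript fluorescence after RT-PCR and capillary electrophoresis, fitted bidirectionally against DMSO controls. Human HepG2 liver cells carried transiently transfected multiplexed reporter constructs; endogenous transcription factor activity measured 24 h post-dosing.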

[5] = biological target: Aryl hydrocarbon receptor (Homo sapiens) (UniProt P35869); assay: ATG_Ahr_CIS: Attagene CIS-FACTORIAL HepG2 Assay for human Aryl Hydrocarbon Receptor (Ahr) (AID 2282930); conditions: HepG2 AhR cis-factorial reporter transcription; actives raise or lower the signal
In short: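 HepG2 cells transiently transfected with cis-element-driven multiplexed reporter units; endogenous AhR activity read as reporter mRNA 24 h after dosing, via RT-PCR, 6-FAM labelling, HpaI digestion and capillary electrophoresis. Bidirectional fit relative to DMSO.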

[6] = ATG_AP_1_CIS: Attagene CIS-FACTORIAL HepG2 Assay for human Activator Protein 1 (AP-1) (AID 2282931); conditions: HepG2 Attagene cis-factorial AP-1 reporter mRNA; actives raise or lower the signal
In short: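 Reporter transcripts were measured 24 h after dosing by RT-PCR and capillary electrophoresis of fluorescent fragments. Cells: HepG2 carrying transfected cis-regulated reporter constructs reading endogenous factor activity. Gain or loss fitted against DMSO.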

[7] = ATG_AP_2_CIS: Attagene CIS-FACTORIAL HepG2 Assay for human Activator Protein 2 (AP-2) (AID 2282932); conditions: HepG2 AP-2 cis-reporter, Attagene transcription factor profiling; actives raise or lower the signal
In short: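 Read-out: fluorescent reporter mRNA via RT-PCR and capillary electrophoresis, 24 h post-dose in transiently transfected HepG2. Endogenous factors drive cis-promoter reporters; gain or loss of signal fitted bidirectionally against DMSO.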

[8] = ATG_BRE_CIS: Attagene CIS-FACTORIAL HepG2 Assay for human Bone Morphogenetic Protein (BMP) Response Element (BRE) (AID 2282933); conditions: HepG2 BMP response element reporter, Attagene transcription factor profiling; actives raise or lower the signal
In short: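 HepG2 cells transiently transfected with multiplexed cis-element reporter units were dosed with chemical for 24 h. Reporter mRNA was measured by RT-PCR with fluorescent labelling, HpaI digestion and capillary electrophoresis; bidirectional fitting relative to DMSO.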

[9] = biological target: Transcription factor E2F1 (Homo sapiens) (UniProt Q01094); assay: ATG_E2F_CIS: Attagene CIS-FACTORIAL HepG2 Assay for human E2F Transcription Factor 1 (AID 2282935); conditions: HepG2 Attagene cis-reporter, E2F reporter RNA transcripts; actives raise or lower the signal
In short: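 Transient MRTU transfection of HepG2; 24 h compound exposure; RNA → oligo(dT) RT → PCR → FAM label → HpaI cut → CE fluorescence. Gain/loss of signal fit against DMSO.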

[10] = ATG_E_Box_CIS: Attagene CIS-FACTORIAL HepG2 Assay for human Enhancer Box (E-box) (AID 2282936); conditions: HepG2 E-box cis-reporter transcription, actives raise or lower the signal
In short: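 Transiently transfected HepG2, endogenous TF-driven reporters, 24 h dosing. Readout: RT-PCR plus capillary electrophoresis of fluorescent reporter fragments. Gain or loss of signal fitted bidirectionally against DMSO baseline.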

[11] = ATG_M_61_CIS: Attagene CIS-FACTORIAL HepG2 Assay for M61 Transcription Factor (Internal Marker) (AID 2282937); conditions: HepG2 Attagene CIS-FACTORIAL M61 internal marker reporter; actives raise or lower the signal
In short: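 Readout: fluorescent reporter mRNA fragments resolved by capillary electrophoresis after RT-PCR. Transiently transfected human HepG2 cells carried MRTU constructs reporting endogenous TF activity; 24 h chemical exposure; gain or loss of signal fitted relative to DMSO.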

[12] = ATG_EGR_CIS: Attagene CIS-FACTORIAL HepG2 Assay for human Early Growth Response 1 (EGR1) (AID 2282938); conditions: HepG2 Attagene CIS-FACTORIAL EGR reporter mRNA; actives raise or lower the signal
In short: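 Read-out: fluorescent reporter-mRNA fragments resolved by capillary electrophoresis after RT-PCR, 24 h post-dose in transiently transfected HepG2. Endogenous transcription-factor activity reported via cis-element-regulated reporter units; gain or loss fitted relative to DMSO.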

[13] = ATG_ERE_CIS: Attagene CIS-FACTORIAL HepG2 Assay for Estrogen Response Element (ERE) (AID 2282940); conditions: HepG2 ERE cis-reporter, Attagene RNA transcript; actives raise or lower the signal
In short: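 HepG2 cells transiently transfected with cis-promoter-driven multiplexed reporter transcription units report endogenous TF activity. After 24 h compound exposure, reporter mRNA is quantified by RT-PCR with capillary electrophoresis fluorescence; bidirectional fitting versus DMSO baseline.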

[14] = biological target: Hepatocyte nuclear factor 3-beta (Homo sapiens) (UniProt Q9Y261); assay: ATG_FoxA2_CIS: Attagene CIS-FACTORIAL HepG2 Assay for human Forkhead box A2 (FOXA2) (AID 2282942); conditions: HepG2 cis-reporter transcription factor activity, 24 h; actives raise or lower the signal
In short: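 Readout: fluorescent reporter transcripts resolved by capillary electrophoresis after RT-PCR. Transiently transfected HepG2, 24 h compound exposure, endogenous TF activity at cis promoter elements. Gain or loss of signal fitted relative to DMSO.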

[15] = ATG_FoxO_CIS: Attagene CIS-FACTORIAL HepG2 Assay for human Forkhead box O (FoxO) (AID 2282943); conditions: HepG2 Attagene cis-reporter, FoxO element, mRNA; actives raise or lower the signal
In short: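 HepG2 cells transiently transfected with cis-element-driven reporter units report endogenous FoxO activity. After 24 h chemical exposure, reporter mRNA quantified by RT-PCR, fluorescent labeling, HpaI digestion and capillary electrophoresis; bidirectional fit versus DMSO.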

[16] = ATG_GATA_CIS: Attagene CIS-FACTORIAL HepG2 Assay for human GATA Binding Protein (AID 2282944); conditions: HepG2 GATA cis-element reporter, Attagene multiplex mRNA; actives raise or lower the signal
In short: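 HepG2 cells transiently transfected with multiplexed cis-element reporter units reflecting endogenous transcription factor activity; reporter mRNA measured after 24 h dosing by RT-PCR, 6-FAM labeling, HpaI digestion and capillary electrophoresis. Bidirectional fitting versus DMSO baseline.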

[17] = ATG_GLI_CIS: Attagene CIS-FACTORIAL HepG2 Assay for human Zinc Finger Protein GLI1 (AID 2282945); conditions: HepG2, Attagene cis-factorial reporter mRNA, GLI element; actives raise or lower the signal
In short: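 Transiently transfected HepG2 cells report endogenous transcription factor activity via cis-element-driven reporter units. After 24 h compound exposure, reporter mRNA was measured by RT-PCR with capillary electrophoresis; bidirectional fitting against DMSO baseline.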

[18] = ATG_M_19_CIS: Attagene CIS-FACTORIAL HepG2 Assay for M19 Transcription Factor (Internal Marker) (AID 2282939); conditions: HepG2 Attagene CIS-FACTORIAL M19 internal marker reporter; actives raise or lower the signal
In short: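 HepG2 cells transiently transfected with cis-regulated multiple reporter transcription units were dosed for 24 h; reporter mRNA was quantified by RT-PCR, 6-FAM primer-extension labelling, HpaI digestion and capillary electrophoresis, with bidirectional fitting against DMSO baseline.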

[19] = ATG_Ets_CIS: Attagene CIS-FACTORIAL HepG2 Assay for human Erythroblast Transformation Specific (ETS) (AID 2282941); conditions: HepG2 ETS cis-reporter transcription, actives raise or lower the signal
In short: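 RT-PCR/capillary electrophoresis fluorescence read-out of reporter mRNA; HepG2 transient multi-reporter transfection; 24 h compound exposure; gain or loss of signal fitted bidirectionally relative to DMSO.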

Measured: AC50

Sequence of Aryl hydrocarbon receptor (Homo sapiens) (P35869 whole entry, looked up): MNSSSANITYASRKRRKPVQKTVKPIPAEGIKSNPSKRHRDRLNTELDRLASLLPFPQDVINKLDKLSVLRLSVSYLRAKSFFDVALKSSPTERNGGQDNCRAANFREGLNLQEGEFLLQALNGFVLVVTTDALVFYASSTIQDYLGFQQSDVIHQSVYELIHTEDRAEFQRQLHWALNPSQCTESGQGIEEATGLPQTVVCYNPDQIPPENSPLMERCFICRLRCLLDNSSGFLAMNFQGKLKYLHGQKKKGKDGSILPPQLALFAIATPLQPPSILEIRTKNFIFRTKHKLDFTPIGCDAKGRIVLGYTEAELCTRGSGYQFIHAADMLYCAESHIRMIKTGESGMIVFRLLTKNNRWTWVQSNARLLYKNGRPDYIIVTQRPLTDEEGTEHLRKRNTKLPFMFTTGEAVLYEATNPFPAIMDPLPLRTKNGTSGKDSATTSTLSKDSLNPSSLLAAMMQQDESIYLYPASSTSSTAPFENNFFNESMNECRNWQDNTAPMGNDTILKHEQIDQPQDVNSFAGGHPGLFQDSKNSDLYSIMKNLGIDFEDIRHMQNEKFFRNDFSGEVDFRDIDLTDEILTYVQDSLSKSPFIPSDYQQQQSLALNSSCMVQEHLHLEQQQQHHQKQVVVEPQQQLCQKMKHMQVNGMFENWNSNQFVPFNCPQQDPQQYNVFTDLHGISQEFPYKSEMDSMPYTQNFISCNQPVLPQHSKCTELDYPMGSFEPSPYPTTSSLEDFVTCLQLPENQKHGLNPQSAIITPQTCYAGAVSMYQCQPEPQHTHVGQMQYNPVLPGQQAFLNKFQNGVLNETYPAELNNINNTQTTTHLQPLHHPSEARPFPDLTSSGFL
Sequence of Transcription factor E2F1 (Homo sapiens) (Q01094 whole entry, looked up): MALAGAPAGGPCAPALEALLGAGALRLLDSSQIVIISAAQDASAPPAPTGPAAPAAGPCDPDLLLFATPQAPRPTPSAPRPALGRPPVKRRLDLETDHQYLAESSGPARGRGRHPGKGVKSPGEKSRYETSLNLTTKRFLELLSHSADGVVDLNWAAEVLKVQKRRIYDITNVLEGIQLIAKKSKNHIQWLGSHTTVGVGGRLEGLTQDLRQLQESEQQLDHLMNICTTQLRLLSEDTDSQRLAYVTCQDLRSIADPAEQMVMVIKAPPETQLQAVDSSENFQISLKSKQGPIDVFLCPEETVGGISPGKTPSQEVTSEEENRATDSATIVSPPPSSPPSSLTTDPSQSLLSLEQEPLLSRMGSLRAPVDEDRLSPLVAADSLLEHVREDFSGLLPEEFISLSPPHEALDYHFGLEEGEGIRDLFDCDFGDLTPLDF
Sequence of Hepatocyte nuclear factor 3-beta (Homo sapiens) (Q9Y261 whole entry, looked up): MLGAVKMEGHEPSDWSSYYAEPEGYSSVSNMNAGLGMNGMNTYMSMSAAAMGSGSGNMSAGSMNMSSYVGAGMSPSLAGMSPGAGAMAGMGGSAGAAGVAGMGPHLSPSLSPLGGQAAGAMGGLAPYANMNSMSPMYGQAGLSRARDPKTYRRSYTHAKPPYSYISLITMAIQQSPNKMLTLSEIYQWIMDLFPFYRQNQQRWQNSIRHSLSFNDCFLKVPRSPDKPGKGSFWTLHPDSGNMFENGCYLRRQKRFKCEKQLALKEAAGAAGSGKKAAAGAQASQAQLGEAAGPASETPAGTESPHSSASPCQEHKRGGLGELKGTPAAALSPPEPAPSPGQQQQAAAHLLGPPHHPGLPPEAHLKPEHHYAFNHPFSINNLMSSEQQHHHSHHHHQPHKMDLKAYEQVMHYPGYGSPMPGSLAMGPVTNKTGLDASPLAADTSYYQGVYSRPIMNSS
Sequence of CCAAT/enhancer-binding protein beta (Homo sapiens) (P17676 whole entry, looked up): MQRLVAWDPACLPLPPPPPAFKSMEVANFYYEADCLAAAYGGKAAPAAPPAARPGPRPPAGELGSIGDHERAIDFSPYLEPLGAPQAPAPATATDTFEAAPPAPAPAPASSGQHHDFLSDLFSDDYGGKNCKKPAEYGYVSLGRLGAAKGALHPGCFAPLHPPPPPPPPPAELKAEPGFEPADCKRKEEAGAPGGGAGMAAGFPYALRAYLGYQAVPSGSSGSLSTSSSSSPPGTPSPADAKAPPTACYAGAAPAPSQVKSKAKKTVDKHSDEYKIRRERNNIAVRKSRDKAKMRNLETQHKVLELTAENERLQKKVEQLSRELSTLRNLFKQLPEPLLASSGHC

C[C@H]1C[C@H]2[C@@H]3CCC4=CC(=O)C=C[C@]4(C)[C@@]3(F)[C@@H](O)C[C@]2(C)[C@@]1(O)C(=O)COP(=O)(O)O
inactive: [1] | [2] | [3] | [4] | [5] | [6] | [7] | [8] | [9] | [10] | [11] | [12] | [13] | [14] | [15] | [16] | [17]

O=[N+]([O-])c1cc(C(F)(F)F)ccc1Cl
inactive: [1] | [2] | [3] | [4] | [5] | [6] | [7] | [8] | [9] | [10] | [11] | [12] | [18] | [19] | [14] | [15] | [16] | [17]

CC(C)[C@H]1CC[C@@H](C)CC1=O
inactive: [1] | [2] | [3] | [4] | [5] | [6] | [7] | [8] | [9] | [10] | [11] | [12] | [18] | [19] | [14] | [15] | [16]

OC1C(O)C(O)C(O)C(O)C1O (stereo unspecified)
active: [5] 70.3 µM
inactive: [1] | [2] | [3] | [4] | [6] | [7] | [8] | [9] | [10] | [11] | [12] | [13] | [14] | [15] | [16] | [17]

CCCC/C=C\CCCCCCCCCC=O
inactive: [1] | [2] | [3] | [4] | [5] | [6] | [7] | [8] | [9] | [10] | [11] | [12] | [18] | [19] | [14] | [16] | [17]

N#Cc1nc(Cl)c(Cl)c(Cl)c1Cl
active: [2] 6.82 µM | [3] 7.02 µM | [4] 3.14 µM | [6] 6.02 µM | [7] 4.74 µM | [8] 5.89 µM | [10] 5.53 µM | [12] 4.56 µM | [19] 2.25 µM | [14] 6.82 µM | [15] 5.92 µM | [17] 5.39 µM
inactive: [1] | [5] | [9] | [11] | [18]

Cc1ccc(C(=O)c2cc(O)c(O)c([N+](=O)[O-])c2)cc1
active: [3] 26.3 µM | [7] 27.2 µM | [8] 56 µM | [10] 27 µM
inactive: [1] | [2] | [4] | [5] | [6] | [9] | [11] | [12] | [18] | [19] | [14] | [15] | [16] | [17]
